The whole screen tested about 69,000 compounds, of which about 8,600 (12%) showed an effect of 50% or more. This excerpt belongs to a sample that is enriched for strong results.
These compounds were tested on Plasmodium berghei (assay: Screen against P. berghei liver stage (PbLuc), transformed with Luciferase, at 10uM). Conditions: tested at 10 uM.
Type: functional, HepG2

Row | Structure (SMILES) | INHIBITION [%]
1 | Cc1nccn1CCCNc1ncccc1C#N | 18.4
2 | O=C(NC1CC1)[C@@H]1CCO[C@@H]2CCN(C3CCOCC3)C[C@H]21 | -48.2
3 | CCn1ccnc1CN1CCCN(C(=O)c2scnc2C)CC1 | 13.64
4 | Cn1nccc1CNC(=O)C1CCCCC1 | 33
5 | CNC(=O)CCCNCc1c(C)nn(C)c1N(C)C | 14.7
6 | Cc1nc(CN2CCCC(N(C)CC3(O)CCCCC3)C2)no1 (stereo not drawn) | -3.2
7 | Fc1cnc(N2CCN3C[C@H](Oc4cccnc4)C[C@H]3C2)nc1 | 82.2
8 | COCc1cc(O)nc(C2CCCN(Cc3cccc(Cl)c3Cl)C2)n1 (stereo not drawn) | 17.4
9 | Cn1cc(CN2CCc3onc(COc4cccnc4)c3C2)cn1 | 7.11
10 | CCN1CC2(CC1=O)CN(C(C)=O)CCN(C(=O)NC(C)C)C2 (stereo not drawn) | -17.2
11 | CC1CCN(C(=O)[C@H]2C[C@@H]3CCN(CC4CCOCC4)C[C@@H]3O2)CC1 | 24.9
12 | Cc1nc(-c2nnc[nH]2)sc1C(=O)N1CCCC1c1cccs1 (stereo not drawn) | -81.2
13 | Cc1nc(NCCc2noc(C3CCCO3)n2)c2sccc2n1 (stereo not drawn) | 82.2
14 | CCSc1ccc(C(=O)N2CC[C@](C)(O)[C@H](C)C2)s1 | -5.12
15 | O=C(NCC1(COc2cnccn2)C[C@@H](O)[C@@H](O)C1)C1CC1 (stereo partly drawn) | 18.2
16 | CC(C)(C)SCCN1CC(=O)N2CC[C@@H](O)C[C@H]2C1=O | 11.265
17 | Cc1nccn1CCC1CCN(C(C)C)CC1 | 38.8
18 | Cc1ccc(C(=O)N2C[C@@H](OCc3cccnc3)[C@H]3OCCC[C@@H]32)o1 | 35.4
19 | COC[C@@]12CCO[C@@H]1CCN(C(=O)C1CC(F)(F)C1)C2 | 94.6
20 | Cc1cnn(CC2CCCN2C(=O)c2ccc(Cl)cc2F)c1 (stereo not drawn) | 3.73
21 | O=C(Cc1ccccc1)NCc1ccc(-c2ccccc2C(=O)O)cn1 | 50.3
22 | CC(C)Cn1cc2nc(N3CCCC3)[nH]cc-2c1=O | 47.4
23 | Cc1ccc(Br)cc1S(=O)(=O)NCCc1nnc[nH]1 | 23.5
24 | Cc1nn(C)c2nc(N3CCCCC3c3ccc(F)cc3)sc12 (stereo not drawn) | -11.6
25 | Cc1cncc(C(=O)N2CC[C@@]3(C[C@H](NS(C)(=O)=O)CCO3)C2)c1 | 54.4
26 | CN1CCOC2(CCCN(C(=O)C3CCCCC3)C2)C1 (stereo not drawn) | 9.97

Row | Structure (SMILES) | INHIBITION [%]
27 | O=C(c1ncoc1C1CC1)N1CCN(CCOc2ccccc2)CC1 | 26.7
28 | CC(C)CCC(=O)NC(C#N)CC(C)C (stereo not drawn) | 9.91
29 | N#CCCN(CC(=O)Nc1ccc(Br)cc1Cl)Cc1cccnc1 | 64.3
30 | Cc1ncsc1C(=O)NCc1ccnc(N2CCN(C)CC2)c1 | 12.85
31 | COC(=O)c1ccoc1CN(C1CC1)C1CCS(=O)(=O)C1 (stereo not drawn) | 42.8
32 | Cc1[nH]ccc1C(=O)N1CCCN1C(=O)OC(C)(C)C | 14.3
33 | CCc1[nH]ncc1C(=O)N1CCCN(Cc2nccn2C(C)C)CC1 | -33.8
34 | O=C1CC[C@@H](CN(Cc2ccncc2)Cc2nc(CC3CC3)no2)N1 | 36.6
35 | Cc1nnsc1CN1C[C@@H]2CC[C@H]1CN(Cc1ccc(F)cc1)C2 | 29.1
36 | Nc1cc(-c2cncnc2C2CCN(C(=O)c3ccccc3)C2)ccn1 (stereo not drawn) | 3.48
37 | Cc1cc(C)nc(N2CCC(CNC(=O)c3cnccn3)CC2)n1 | -51.4
38 | CC(C)COC(=O)N1CCCN(C(=O)c2ccnc(N(C)C)c2)CC1 | 33.4
39 | COC(=O)c1cccc(C(=O)N(CCC#N)CC(C)(C)C)c1 | 68.6
40 | CC(C)NC(=O)C1CN(C(=O)CCc2ccccc2)CC12CCOCC2 (stereo not drawn) | 20.9
41 | COc1ccc(F)cc1CN1CCCC(c2cc(C(N)=O)[nH]n2)C1 (stereo not drawn) | -2.42
42 | COc1ccccc1CC(=O)N1CCC(NCc2ccccn2)CC1 | 46.3
43 | Cc1cc(C(=O)N2CCN(Cc3ccsc3)CC2)c(C)n1C1CC1 | -1.14
44 | CC(=O)N1CC[C@@H]2O[C@@H](COCC(=O)N3CCCC3)CC[C@@H]21 | 52
45 | CCc1nnc(Nc2cccc(C3CCN(C(C)=O)CC3)n2)s1 | -28.6
46 | CN1CCN(C[C@@H]2CN(C(=O)CC3CCCCC3)C[C@@H]2CO)CC1 | 6.65
47 | COc1ccc(-c2cnc3c(c2)CN(C2CC2)C(=O)CCN3)cc1 | 7.09
48 | CC(NCCCN1CCCC1=O)c1cc(Br)ccc1O (stereo not drawn) | -1.3
49 | COCCn1cc2c(n1)C(CNC(=O)c1cc(C)[nH]c1C)OCC2 (stereo not drawn) | 23.6
50 | Cc1cc2ccccc2n1CCC(=O)NCCCc1nnc(N)s1 | 0.426
51 | CCN1CC2(CCC1=O)CCN(C(=O)c1cn3cccnc3n1)CC2 | -13.6
52 | COc1ccnc(N2CCN(CC(O)CN3CCOCC3)CC2)n1 (stereo not drawn) | 4.52

Row | Structure (SMILES) | INHIBITION [%]
53 | CN(C)CCOCc1cncc2c1CCN(C(=O)C1CCOCC1)C2 | 55.4
54 | Cn1cccc1C(=O)N[C@@H]1CN(Cc2cccs2)[C@@H]2COC[C@@H]21 | -4.88
55 | NC(=O)c1cnn2c1NCC(CNCCOc1ccccc1)C2 (stereo not drawn) | -18.43
56 | Cc1nc(CN2CCCN(C(=O)COCC3CC3)CC2)cs1 | 43.2
57 | Cn1cc(CN2CCCC3(CCCN3S(C)(=O)=O)C2)cn1 (stereo not drawn) | -3.41
58 | O=C(NCCCc1ccncc1)C1CCCN(Cc2ccco2)C1 (stereo not drawn) | 19.5
59 | Cc1ncc(CNC(=O)CCc2c(C)noc2C)c(C2CCCN2C)n1 (stereo not drawn) | 4.08
60 | CSc1[nH]nc(NC(=O)c2cccnc2)c1C#N | -35.5
61 | OCCC[C@@H]1CN(c2ncc(Cl)cc2Cl)CC[C@@H]1N1CCOCC1 | 1.93
62 | Cc1nccn1-c1ccc(=O)n(CCNC(=O)c2c(F)cccc2Cl)n1 | 6.67
63 | Cc1ccccc1C(=O)Nc1ccc(OC2CCN(C)CC2)cc1 | 10.7
64 | Cc1cnccc1-c1cnn(CCNC(=O)C(C)(C)C)c1C1CC1 | 39.7
65 | Cc1noc(C)c1CN1CCc2ncnc(-c3cnn(C)c3)c2CC1 | 43
66 | CCN1CCOC(CNCc2ccccn2)C1 (stereo not drawn) | 33
67 | c1cnn(CCCO[C@@H]2CN(C3CCOCC3)[C@@H]3CCCO[C@@H]32)c1 | -40.9
68 | CC(C)O[C@H]1CN(C(=O)CCN2CCCCO2)C[C@@H]1O | 57.6
69 | CN(C)C(=O)CO[C@H]1CN(Cc2ccc3c(c2)OCO3)[C@@H]2COC[C@H]12 | 47.4
70 | CCCc1nc(CNCC2CCCN2c2cccnn2)no1 (stereo not drawn) | 59
71 | CC(=O)Nc1cccc(OCCNC(=O)N(C)Cc2ccccc2)c1 | 80.8
72 | CCn1nc(C)cc1C(=O)OCC1CC(=O)N(Cc2ccccc2)C1 (stereo not drawn) | 10.1
73 | O=C1[C@@H]2CCN(C3CCOCC3)C[C@@H]2OCCN1Cc1cccnc1 | -8.54
74 | CC(C)(C)CNCC1(O)CCCN(Cc2ccccc2F)C1=O (stereo not drawn) | 7.17
75 | CCOCC1CN(Cc2cccc(C#N)c2)Cc2nccn2C1 (stereo not drawn) | 41.8
76 | Cc1ccc(CN2CCC3(CCN(S(=O)(=O)c4ccccc4)C3)C2)o1 (stereo not drawn) | 56.8
77 | Cc1nc(CCNC(=O)N2CCC(Cc3cnn(C)c3)C2)cs1 (stereo not drawn) | -4.74
78 | Cc1ccc(OCCN(C)Cc2cscn2)cc1 | -23.8

Row | Structure (SMILES) | INHIBITION [%]
79 | Cc1cc(NC(C)c2nnn[nH]2)n2nc(C)c(C)c2n1 (stereo not drawn) | 5.91
80 | Cc1ccc(O)c(C(=O)N2CCCC(NC(=O)C(C)C)C2)c1 (stereo not drawn) | 5.9
81 | OCC1(CCOc2ccccc2)CCN(c2ccc(Cl)cn2)CC1 | 32.2
82 | COCCNc1ncc(-c2cc(C)no2)c(-c2ccco2)n1 | 47.4
83 | CC(C)n1c2ccccc2c2c1cc(C(=O)O)n2C(=O)N(C)C | 57.5
84 | CCOCCN1CCN(Cc2cccc(C(=O)N(C)C)c2)CC1C (stereo not drawn) | -9.37
85 | CC(C)[C@H](NS(C)(=O)=O)C(=O)NCc1cc(-c2ccccc2)nn1C | 20.4
86 | O=S(=O)(c1ccccc1)N1CCN(Cc2ccc(F)cc2Br)CC1 | 33.1
87 | CC(C)CN1CCCC1c1ccc(C(=O)Nc2cn(C)nn2)s1 (stereo not drawn) | 47.9
88 | Cc1cnc2n(c1=O)CC(C(=O)Nc1ccon1)CS2 (stereo not drawn) | 61.5
89 | COCCN1CCO[C@@H]2CN(C(=O)c3ccc4[nH]ccc4c3)CC[C@@H]2C1 | 1.36
90 | N#CCCN(CCC#N)C(=O)c1cccc(N2CCNC2=O)c1 | 46.1
91 | CCN(CC)[C@@H]1CN(C(=O)c2ccc(C#N)cc2)[C@@H]2CCCO[C@H]12 | 73.6
92 | Cc1cccnc1NC(=O)C1CSc2ncc(C)c(=O)n2C1 (stereo not drawn) | -4.99
93 | CN(Cc1cccnc1)CC1CC12CCCC2 (stereo not drawn) | 60.9
94 | Cn1c(=O)oc2ccc(Nc3ncc(C#N)cc3Cl)cc21 | 42.1
95 | O=C(NC1CCCC1)c1ccc(C2CCCNC2)nc1 (stereo not drawn) | -17.7
96 | CC(=O)N1CCC(Oc2ccc(C#N)cn2)CC1 | -43.5
97 | CS(=O)(=O)N[C@H]1CCO[C@]2(CCN(CC3CCOCC3)C2)C1 | -44.4
98 | O=C(CC1[C@H]2CN(C(=O)Cc3ccccn3)C[C@@H]12)Nc1cccnc1 (stereo partly drawn) | 39.4
99 | CC(C)OC[C@H]1CCC[C@]12CN(C(=O)C1CCOCC1)CCO2 | 27.6
100 | O=C(CSCC1CC1)N1CCCN(Cc2ccc(F)cc2)CC1 | 23.9
101 | Cc1cc(C)c(S(N)(=O)=O)cc1C(=O)NCCN1CCC(C)CC1 | -7.83
102 | CC(=O)N1CCCC1c1cc(N2CCN(CC3CC3)CC2)cc(C)n1 (stereo not drawn) | 45.6
103 | Cc1ncc(CN2CCC3(CCCN(CC4CCC4)C3)C2)cn1 (stereo not drawn) | 53.5

— ChEMBL document CHEMBL4513216, “Probing the Open Global Health Chemical Diversity Library for Multistage-Active Starting Points for Next-Generation Antimalarials” (ACS Infect Dis, 2020)
